# Measurements taken from PubChem BioAssay (Tox21).
# “And” between values parts separate entries of the source, which are not always exact repeats. Equal values may be shown once. Results filed as inconclusive are left out. Values without a mark were called inactive. The source made the active and inactive calls. Calls come from the whole dose curve; as a rule, active = well fitted inhibition curve with a large enough effect in the repeat runs; inconclusive = weak or mixed curves; inactive = no such curve, though single readings can be large or run the other way.
# Target: Cytochrome P450 3A4 (Homo sapiens) (UniProt P08684)
# Sequence (P08684 whole entry, looked up): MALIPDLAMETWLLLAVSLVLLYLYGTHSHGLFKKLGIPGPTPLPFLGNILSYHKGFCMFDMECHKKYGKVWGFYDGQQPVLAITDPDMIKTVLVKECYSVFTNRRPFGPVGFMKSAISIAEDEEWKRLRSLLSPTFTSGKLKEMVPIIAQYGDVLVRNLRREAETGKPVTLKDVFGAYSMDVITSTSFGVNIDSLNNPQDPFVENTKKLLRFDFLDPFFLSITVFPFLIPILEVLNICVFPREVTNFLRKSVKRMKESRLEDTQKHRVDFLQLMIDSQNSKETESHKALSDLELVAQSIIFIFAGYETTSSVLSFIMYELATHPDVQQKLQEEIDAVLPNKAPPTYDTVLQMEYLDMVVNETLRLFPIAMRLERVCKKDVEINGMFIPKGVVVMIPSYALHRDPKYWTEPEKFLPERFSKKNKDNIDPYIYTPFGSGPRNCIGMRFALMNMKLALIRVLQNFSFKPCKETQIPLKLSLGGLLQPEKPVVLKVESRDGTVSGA
# Experiment: Cytochrome P450 Family 3 Subfamily A Member 4 (CYP3A4) small molecule antagonists: luciferase reporter qHTS assay (AID 1671201); note: nearly all actives have a fitted effect of over 50% in size
# Details: P450-Glo CYP3A4 enzyme, luciferin luminescence, 1 h; series mostly up to 115 µM; activity change, negative = inhibition: at the top concentration
# From the text: National Center for Advancing Translational Sciences [NCATS]
# U.S. Environmental Protection Agency [EPA]
# National Institutes of Environmental Health Sciences [NIEHS]
# National Toxicology Program [NTP]
# U.S. Food and Drug Administration [FDA]
# Cytochrome P450 (CYP) enzymes are membrane-bound hemeproteins that play a key role in metabolism of drugs and xenobiotics. Evaluation of the effect of chemicals on CYP isozymes is useful to minimize the adverse drug reactions and toxicities in drug development process. Tox21 chemicals were tested for their effect on CYP enzyme activities by using P450-Glo (TM) screening systems (Promega Corporation, Madison, WI). These systems provide a luminescent method containing proluciferin substrates and are converted to luciferin products by CYP isozymes. The luciferin products formed are detected with a luciferin detection reagent, and the amount of light produced is proportional to CYP activity. P450-Glo (TM) CYP3A4 screening system (Catalog. No. V9910) was used to detect the compounds that interfere in CYP3A4 activity. The positive control compound used for CYP3A4 assay is ketoconazole (Sigma-Aldrich, St. Louis, MO).
# Tox21 Assay Protocol Summary:
# Two ul of enzyme-substrate mix was dispensed into medium binding white/solid 1536-well plates (Greiner Bio-One North America Inc., Monroe, NC) using a BioRaptr Flying Reagent Dispenser (FRD, Beckman Coulter, Brea, CA). Compounds dissolved in DMSO and positive control (ketoconazole) were transferred to the assay plates at 23 nl using a Pintool station (Wako, San Diego, CA). The assay plates were incubated at room temperature for 10 min. Then 2 ul of NADPH regeneration solution was added to each well of the assay plates using an FRD and incubated at room temperature for 1 h. The reaction was stopped by adding 4 ul of detection reagent using an FRD and after 20 min incubation at room temperature the luminescence signal was measured using a ViewLux plate reader (Perkin Elmer, Shelton, CT). Data were expressed as relative luminescence units.
# % is set by controls: 0 for no effect and ±100 for the full control effect; potency is the fitted concentration of half-maximal effect.
SMILES,Potency,"activity change, negative = inhibition [%]"
COc1ccc(/C(=C/C(=O)N2CCOCC2)c2ccc(Cl)cc2)cc1OC,3.17 µM (active),
CCOP(=S)(OCC)SCS(=O)(=O)C(C)(C)C,2.83 µM (active),
CCCCCCCCCCCCCCCCCCn1cc[n+](C)c1,31.5 µM (active),
CC(C)(C)C(O)/C(=C\c1ccc(Cl)cc1Cl)n1cncn1 (stereo not given),0.272 µM (active),
C=CCOC(N)=O,,3.68
COc1ccc(N)cc1N,11.6 µM (active),
COc1ccc(OC)c(CC(C)N)c1 (stereo not given),,-0.443
ClC1=C(Cl)[C@]2(Cl)[C@@H]3[C@@H](Cl)[C@H](Cl)C[C@@H]3[C@@]1(Cl)C2(Cl)Cl,,0.943
CCSC(C)CC1CC(=O)C(/C(CC)=N/OC/C=C/Cl)=C(O)C1 (stereo not given),8.71 µM (active),
BrCBr,,0.49
Clc1ccc(-c2ccccc2)cc1,,0.425
CCc1ccccc1C,,0.0603
Cc1ccc(CCl)cc1,,5.04
O=[N+]([O-])c1cc(C(F)(F)F)c(Cl)c([N+](=O)[O-])c1Cl,56.4 µM (active),
CCCCCCCCCBr,,2.57
CCOCCOC(C)=O,,8.3
N#CCCSCCC#N,,3.5
CCCCCCCCCCCCBr,,10.4
N#Cc1ccc(O)cc1,,-0.0427
N#Cc1ccccc1Cl,,3.27

SMILES,Potency,"activity change, negative = inhibition [%]"
O=C1C=CC(=O)c2ccccc21,15.9 µM (active),
CC(=[OH+])/C=C(/C)[O-].CC(=[OH+])/C=C(\C)[O-].CC(=[OH+])/C=C(\C)[O-].[Fe],,5.29
ClC(Cl)=C(c1ccc(Cl)cc1)c1ccc(Cl)cc1,inactive,
O=C(O)c1cc[c]([Hg][Cl])cc1,8.94 µM (active),
CCOP(=S)(OCC)OC(Cl)C(Cl)(Cl)Cl (stereo not given),3.99 µM (active),
CCCCN(CCCC)C(=S)[S-].CCCCN(CCCC)C(=S)[S-].[Zn+2],28.3 µM (active),
CC(Cc1ccc(C(C)(C)C)cc1)CN1C[C@@H](C)O[C@@H](C)C1 (stereo not given in full),22.4 µM (active),
O=C(CCl)Nc1ccccc1,,-5.86
N#CSCSC#N,inactive,
c1ccc(Nc2ccc3ccccc3c2)cc1,22.3 µM (active) and 35.6 µM (active),
CC(=[OH+])/C=C(/C)[O-].CC(=[OH+])/C=C(\C)[O-].CC(=[OH+])/C=C(\C)[O-].[Al],,-0.0163
O=CC(Br)(Br)Br,,6.15
CC1(C)CN=C(NN=C(/C=C/c2ccc(C(F)(F)F)cc2)/C=C/c2ccc(C(F)(F)F)cc2)NC1,,2.7
C[C@]12CC[C@H](O)C[C@H]1CC[C@@H]1[C@@H]2C[C@@H](O)[C@]2(C)[C@@H](C3=CC(=O)OC3)CC[C@]12O,,-22.7
CC(C)(COCC1CO1)COCC1CO1 (stereo not given),,-9.84
O=[N+]([O-])c1ccc2ccc3cccc4ccc1c2c34,,-25.9
COP(N)(=S)OC,,-12.6
CC(C)(C)C(O)C(Oc1ccc(-c2ccccc2)cc1)n1cncn1 (stereo not given),0.448 µM (active),
Oc1ccccc1Br,,-2.46
N#C/C=C/C#N,37.3 µM (active),
